Assay results: PubChem BioAssay (NCI)
This is part of a sample that, as a whole, favours compounds with a hit. Of some 83,000 tested, about 20% had one in any assay.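 How to read the values: 0–100, growth inhibition (40 = 60% inhibited); 0, no net growth; -100 to 0, cell death (-40 = 40% of starting cells died; -100 = all dead).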 A number with no mark means an inactive call. Active and inactive are the calls of the source. How the source made its calls: active means growth percent below 10; inactive means the rest.

How the values were obtained:
Test in all cases: NCI-60 one-dose screen, 48 h (100 = growth as untreated, 0 = no growth, -100 = all killed)
Details in all cases: 10 µM unless noted
NCI-H23 lung = test system: NCI-H23 lung
NCI-H226 lung = test system: NCI-H226 lung
NCI-H322M lung = test system: NCI-H322M lung
HOP-62 NSCLC = test system: HOP-62 NSCLC
NCI-H460 lung = test system: NCI-H460 lung
HOP-92 NSCLC = test system: HOP-92 NSCLC
A549/ATCC NSCLC = test system: A549/ATCC NSCLC
786-0 renal = test system: 786-0 renal
COLO 205 colon = test system: COLO 205 colon

| SMILES | growth (NCI-H23 lung) | growth (NCI-H226 lung) | growth (NCI-H322M lung) | growth (HOP-62 NSCLC) | growth (NCI-H460 lung) | growth (HOP-92 NSCLC) | growth (A549/ATCC NSCLC) | growth (786-0 renal) | growth (COLO 205 colon) |
| --- | --- | --- | --- | --- | --- | --- | --- | --- | --- |
| O=c1[nH]c(N2CCC(Cc3ccccc3)CC2)nc2sc3c(c12)CCCC3 | 95.9% | 92.3% | 97.1% | 94.5% | 102% | 91.2% | 77.5% | 105% | 105% |
| CC[C@@H](C)/C=C(C)/C=C/C(=O)c1c(O)c(-c2ccc(O)cc2)cn(OC2CC(=O)CCC(C)OC(=O)CC2O)c1=O (stereo partly specified) | 26.8% | 15.8% | 5.13% (active) | 7.07% (active) | -19.6% (active) | 57.7% | 17.9% | -6.82% (active) | 67.8% |
| Cc1nn(-c2ccccc2)c2nc(N)c(C3=NCCO3)nc12 | 96.9% | 93.6% | 89.5% | 81.2% | 97.7% | 43.6% | 86.5% | 99.7% | 94.1% |
| COc1ccc(-c2c3c(N)nc(-c4ccncc4)nc3nc3c2c(C)nn3-c2ccccc2)cc1 | 59.9% | 74% | 74.3% | 62.6% | 23.4% | 51.4% | 30.8% | 72.6% | 38.6% |
| CN(C)CCC(=O)Nc1ccc(-n2cc(-c3cccc(NC(=S)Nc4cccc(-c5cn(-c6ccc(NC(=O)CCN(C)C)cc6)nn5)c4)c3)nn2)cc1 | 89.1% | 135% | 92.4% | 105% | 95.6% | 101% | 88.6% | 101% | 99.4% |
| CN(C)c1ccc(-n2nc3ccccc3n2)cc1 | 95.6% | 86.4% | 111% | 78% | 105% | 86.9% | 92.3% | 83.3% | 102% |
| C=CCN(/C=C/CN(CC=C)CC=C)CC=C | 108% | 95.7% | 96.7% | 97.7% | 105% | 91.2% | 99.6% | 104% | 107% |
| O=C1/C(=C\c2coc3ccccc3c2=O)c2ccccc2N1c1c(Cl)cccc1Cl | 55.4% | 90.7% | 73.7% | 68.2% | 19% | 32.1% | 26.6% | 27% | 55.3% |
| NC(=O)NC1(C(=O)O)CCCC1 | 105% | 111% | 115% | 110% | 112% | 121% | 101% | 107% | 107% |
| COc1ccc(-c2ccc(O)c(C(=O)/C=C/c3cc(OC)c(OC)c(OC)c3)c2)cc1 | 72.7% | 99.1% | 81.8% | 103% | 79.9% | 56% | 80.5% | 99.4% | 83.7% |
| COc1ccc2cc(C3=CC(=O)CCC3)ccc2c1 | 91.8% | 55.5% | 93.6% | 112% | 110% | 83.5% | 82.6% | 90.5% | 99.9% |
| Cc1cc(C)c2c(N)c3cccc(C)c3nc2n1 | -28.6% (active) | -10.6% (active) | 0.65% (active) | -28.4% (active) | -1.3% (active) | -12.9% (active) | -40.9% (active) | -3.97% (active) | -18.2% (active) |
| O=C1/C(=C/c2ccc(F)cc2)Cc2ccccc21 | 99.7% | 94.2% | 95.2% | 96.2% | 103% | 80.4% | 91.7% | 96% | 115% |
| CN(C)c1ccc(-c2nc3ncc(Br)cc3o2)cc1 | 87.5% | 97.9% | 90.2% | 91.9% | 109% | 61.8% | 103% | 86.5% | 81.3% |
| O=C(C(=O)c1cc(Br)ccc1O)c1cc(Br)ccc1O | 19.8% | 90.9% | 67.6% | 50.3% | 39% | 25.4% | 50.7% | 61.2% | 100% |
| COc1c(O)cc2c(c1CC=C(C)C)OC(=O)c1c(cc(O)c(CC=C(C)C)c1O)O2 | -8.77% (active) | 88.1% | 77.1% | 6.39% (active) | 9.47% (active) | 54.6% | 57.1% | 19.3% | 107% |
| CCCCCCCCCCOC(C)=O | 113% | 98.6% | 107% | 108% | 110% | 89.3% | 106% | 114% | 116% |
| COc1ccc(C(=O)/C=C/c2cccc(Nc3ccnc4cc(Cl)ccc34)c2)cc1 | 43.2% | 54.3% | 49.6% | 18.8% | 31.6% | 29.1% | 29.4% | -35.4% (active) | 45.1% |
| C(=C1c2ccccc2-c2ccccc21)c1ccccn1 | 79.9% | 99.6% | 89.1% | 71.7% | 83.8% | 73.4% | 63.7% | 87.2% | 84.9% |
| CCOC(=O)OCC(=O)[C@@]1(O)CC[C@H]2[C@@H]3CCC4=CC(=O)CC[C@]4(C)[C@H]3[C@@H](O)C[C@@]21C | 111% | 70.1% | 99.2% | 98.5% | 102% | 72.5% | 74.2% | 108% | 104% |
| Cc1sc2nc(NCc3ccccc3)[nH]c(=O)c2c1C | 75.2% | 82.1% | 91.3% | 39.2% | 26.6% | 69.4% | 33.6% | 67.2% | 34.7% |
| COc1cc(/C=C/C(=O)C(C(=O)/C=C/c2ccc(OC(=O)CCNC34CC5CC(CC(C5)C3)C4)c(OC)c2)C(=O)CCNC23CC4CC(CC(C4)C2)C3)ccc1OC(=O)CCNC12CC3CC(CC(C3)C1)C2 (stereo unspecified) | 32.2% | 31.4% | 51.6% | 29.8% | 7.93% (active) | 44.6% | 29.1% | -53.3% (active) | 17.7% |
| COc1cc(/C=C/c2cc(/C=C/c3ccc(O)c(OC)c3)n(C(=O)c3ccc(Cl)cc3)n2)ccc1O | 21.8% | 48.4% | 28.5% | 20.3% | 4.86% (active) | -2.95% (active) | 12.4% | 19.5% | 98.7% |
| COc1ccc(CCN2C(=O)CCC3=C2CCCC3=O)cc1OC | 98.2% | 105% | 98% | 95.3% | 106% | 78.2% | 106% | 108% | 88.6% |
| CCNCCCn1c2c(c3ccc(F)cc3c1=O)C(=O)c1cc(OC)cnc1-2 | -40.4% (active) | -59.1% (active) | -3.52% (active) | -29% (active) | -27.1% (active) | -15.5% (active) | -62.6% (active) | -38.4% (active) | -32% (active) |
| Nc1nc2c(nnn2Cc2ccc(Cl)c(Cl)c2)c(=O)[nH]1 | 104% | 96.5% | 82.4% | 90.4% | 104% | 75.5% | 103% | 97.3% | 98.5% |
| O=C1CNc2cc(Cl)ccc2N1 | 96.7% | 103% | 106% | 99.2% | 109% | 102% | 113% | 109% | 106% |
| COc1cc(NC(C)CCCN)c2nc(C)ccc2c1Oc1ccc(F)cc1 (stereo unspecified) | 84.8% | 84.9% | 37.4% | 85.8% | 73.8% | 50.3% | 90% | 65.9% | -45.1% (active) |
| COc1cc(/C=N/NC(=O)c2ccc(C(F)(F)F)nc2Nc2cc(Cl)ccc2C)cc(OC)c1OC | 104% | 96.6% | 105% | 99.7% | 108% | -30% (active) | 103% | 97.7% | 109% |
